# Experimental data taken from ChEMBL document CHEMBL4513216, “Probing the Open Global Health Chemical Diversity Library for Multistage-Active Starting Points for Next-Generation Antimalarials” (ACS Infect Dis, 2020).
# Hit rate of the full screen: of about 65,000 compounds, about 2,100 (3.2%) showed an effect of 50% or more. The median lay at about -52%. For the sample, strong results were picked, then their nearest neighbours and some compounds at random.
# Test system: Plasmodium falciparum
# Experiment: Screen against P. falciparum Asexual Blood Stage (ABS), at 5uM
# Assay type: functional, Dd2
# Conditions: tested at 5 uM
row,Structure (SMILES),INHIBITION [%]
1,NCC1[C@H]2CN(Cc3cccc(Cl)c3)C[C@@H]12 (stereo partly specified),83.8
2,Cc1cnn(CCNCc2ccccc2OCc2cccnc2)c1,71.5
3,CCN1CCc2c(cccc2NC(=O)N(C)C2CCSC2)C1 (stereo unspecified),-40.2
4,Cc1cc(C)cc(OCC(=O)N2CCCN(CC(N)=O)CC2)c1,-21.7
5,Cc1ccc(N2CCO[C@H]3CN(Cc4cccs4)C[C@H]32)nn1,-11.3
6,c1cncc(OC[C@@H]2CCC[C@@]23CN(Cc2nccs2)CCO3)c1,-85.2
7,CNc1nc(C(=O)N2C[C@@H]3CCN(C)[C@@H]3C2)cs1,-94.9
8,Cc1nc(CNCc2c(C(C)C)nn(C)c2N2CCOCC2)cs1,71.7
9,Cc1ccnc(NCCNC(=O)C2CC3(CCNCC3)CN2C)c1 (stereo unspecified),-81.4
10,CSCc1cc(F)ccc1CNCc1cccc(O)c1,72.6
11,Cc1cccc(CN2CCCC23CCNC3)n1 (stereo unspecified),15.6
12,CC(C)N1CCCC(Cc2nccnc2Cl)CC1 (stereo unspecified),-7.14
13,O=C(Cc1ccc(CO)cc1)N1CCN(CC2CC2)[C@@H]2CS(=O)(=O)C[C@@H]21,-55.1
14,CN1CCCCC1c1ncc2c(n1)CCN(Cc1ccc(F)cc1)C2 (stereo unspecified),86.4
15,C[C@@H]1CN(Cc2cccnc2)C[C@]1(C)O,-61.6
16,CC(C)(C)c1cn2c(n1)C(CNCc1ccccn1)CCC2 (stereo unspecified),92.9
17,COc1cccc([C@@H]2CCN(Cc3cccc(C)n3)C[C@H]2O)c1,-29.5
18,Cc1cccc(CN2CC[C@@H]3[C@@H]2CCN3Cc2cccs2)n1,29.9
19,COc1cc(CNCC(O)c2ccc(F)cc2F)cc2c1OCO2 (stereo unspecified),85.5
20,CCc1cnc(N)nc1NC(C)c1ccc(C)c(C)c1 (stereo unspecified),73.8
21,CCc1cccnc1NCc1cnc(N2CCOCC2)nc1,-53.7
22,CC(C)CN1CCC2(CC1)CN(C(=O)C(C)C)C2,-69.1
23,Cc1cccc(CN2CC[C@@H]3[C@@H]2CCN3C(=O)c2cnoc2C)n1,-26.9
24,COc1cc(OC)c(C2Nc3cc(Cl)ccc3C3=NCCN32)cc1OC (stereo unspecified),81.7
25,OC(CNC1CCSCC1)c1cccc(OCc2ccccc2)c1 (stereo unspecified),74.4
26,CCOCCCNC(=O)c1cn(C(C)(C)C)c2ncccc12,-151

row,Structure (SMILES),INHIBITION [%]
1,Cc1c(C(C)NC2CCN(C(C)C)CC2)cnn1-c1ccc(F)cc1F (stereo unspecified),79.9
2,COc1ccc(C(=O)C2CCCN(Cc3ccncc3)C2)cc1OC (stereo unspecified),-128
3,CN1CCN(c2ccnc3c(F)cc(Br)cc23)CC1,0.83
4,Cc1noc(C)c1CN1CC[C@H]2OCC[C@@]2(C(=O)N(C)C)C1,-41.2
5,CCN1CCC2(CC1)CN(CCO)c1ccccc12,-30.2
6,COc1cc(F)ccc1C(C(=O)O)N(C)CCN1CCOCC1 (stereo unspecified),80.7
7,O=C(c1cscn1)N1CCC2(CN(Cc3ccncc3)C2)C1,-48
8,O=C(NCC1CC1)[C@@H]1C[C@@H]2OCCN[C@@H]2C1,-55.3
9,O=C(Cc1csc(-c2ccco2)n1)N1CCN(CCO)CC1,-30.8
10,Cc1cccc(CN2CC3C[C@]3(NC(=O)c3cccc(F)c3)C2)n1 (stereo partly specified),-65.9
11,C=Cn1cc(CN2CCN(CC3(c4ccccc4)CC3)CC2)c(C)n1,72.4
12,O=C1CC2(CCN(Cc3ccncc3)C2)CN1c1cccc(F)c1 (stereo unspecified),-17.3
13,Cc1ccc(NC(=O)CNC(C)Cc2ccsc2)cc1F (stereo unspecified),22.9
14,Cc1cc(CN2C[C@@H]3COC[C@]3(CNS(C)(=O)=O)C2)no1,-20.4
15,Cc1noc([C@]23COC[C@H]2CN(Cc2cc(C)on2)C3)n1,-5.88
16,CCc1nc(CNC(C)Cn2cccn2)cs1 (stereo unspecified),-78.5
17,CCOCCNC1(c2ccc(Cl)cc2)CCOCC1,27.1
18,Cc1nc(CC(=O)N2CCN(Cc3ccc(C#N)cc3)CC2)cs1,-11.175
19,O=C1[C@H]2CN(Cc3ccccn3)C[C@H]2CN1c1ccsc1,-16.2
20,COC(=O)CNC(=O)c1cn(Cc2ccccc2F)nn1,-63.8
21,OC[C@@H]1CN2CCN(c3ccccn3)C[C@@H]2[C@H]1c1ccccc1,-7.96
22,COC(=O)CCC(=O)NC(C)Cc1ccccc1Br (stereo unspecified),-63.4
23,CC(C)c1n[nH]c(C(=O)Nc2ccccn2)c1Br,84.6
24,CC(C)N1CCO[C@H]2CN(C(=O)Cc3cccs3)C[C@H]21,-102
25,Cc1nc(CN2CCN(C(=O)Cc3cccc(Cl)c3)CC2)no1,-18.4
26,COCCN1CCC(c2cncc(-c3cccc(Cl)c3)n2)CC1,71.1

row,Structure (SMILES),INHIBITION [%]
1,COc1ccc(-c2ccoc2)cc1CNC1CCCC1,70.2
2,O=C(C1CCCC1)N1C[C@@H]2CCNC[C@@H]21,-78.2
3,Cc1csc(CN2CC[C@H]3C[C@H](C)O[C@@H]3C2)n1,-59.9
4,Cc1noc(C)c1CN1CC[C@H]2OCC[C@@]2(C(=O)N2CCCC2)C1,-28.8
5,Cc1ccccc1C1(CN)CCCCC1,91
6,c1cc(CN2CCO[C@H]3[C@H](OCCN4CCCC4)CC[C@@H]32)ccn1,-53.4
7,COCCn1cncc1CN1CCC(C(C)=O)(c2ccccc2)CC1,-20.6
8,COc1ccc(C(C)NCc2cscn2)cc1Cn1cccn1 (stereo unspecified),71.6
9,O=C(C1CCCC1)N1CCO[C@@H]2CNC[C@@H]21,8.33
10,CCNc1ccnc(N2Cc3cnc(CC(C)C)nc3C2)n1,74.6
11,COCC(=O)NC[C@H]1C[C@@H]2CCN1C[C@@H]2CN1CCc2ccccc21,27.2
12,O=C(NCC1CC1)[C@H]1C[C@@H]2[C@@H](C1)OCCN2Cc1cccnc1,-29.4
13,C[C@@H]1CN(Cc2ccsc2)C[C@]12CCN(Cc1cccnc1)C2=O,-45.2
14,CC1CCCCN1C(=O)c1coc(COc2cccc3cnccc23)n1 (stereo unspecified),86.5
15,O=C(Cc1ccccc1)N1C[C@@H]2OCCN(CC3CCCO3)[C@@H]2C1 (stereo partly specified),-34.5
16,Cc1cccc(CN2CCN3C[C@H](Oc4cccnc4)C[C@H]3C2)n1,-91.1
17,CNC(C)Cc1ccccc1Sc1ccc(O)cc1 (stereo unspecified),88.2
18,CC[C@H]1CN2CC[C@H]1C[C@@H]2CNCc1ccc2c(c1)OCO2,60.9
19,COCCN1C[C@H]2CCC[C@@H](CNc3ncccn3)[C@H]2C1,23.6
20,CN1CCC2(CC1)C(=O)N(c1cccnc1)c1ccc(F)cc12,59.5
21,CCc1[nH]c2c(CNc3cc(C)nc(NC)n3)cc(C)cc2c1C,85.1
22,Cc1cccc(CN2C(=O)C[C@H]3[C@@H]2CCN3Cc2nccs2)n1,-3.26
23,CC(C)c1nc(CC(=O)N2CCN(C)CC2c2ccccc2)cs1 (stereo unspecified),-16.5
24,N[C@H]1CN(CCCOc2ccccc2)C[C@@H]1C1CC1,86.8
25,Cc1ccc(CC(=O)N2CCCN(Cc3nccn3C)CC2)cn1,-72.4
26,CCN1CCN(Cc2csc(C(C)C)n2)CC1,-17.1

row,Structure (SMILES),INHIBITION [%]
1,Cc1c(C2N3CC4(C)CN2CC(C)(C3)C4=O)[nH]c(=O)[nH]c1=O (stereo unspecified),-53.4
2,CNCCc1nc2cc(Cl)ccc2[nH]1,-71
3,O=C(c1ccncc1F)N1C[C@@H]2OCCN(CC3CC3)[C@@H]2C1,-66.6
4,Cc1ccc(CN2CC[C@@H]3[C@H]2CCC(=O)N3Cc2ccncc2)s1,-6.15
5,O=C(CC1CC1)N[C@@H]1CN(Cc2ccccn2)C[C@@H]2CCCO[C@@H]21,-65.3
6,CN(C)C(=O)[C@H]1C[C@@H]2CCN(Cc3ccncc3)C[C@H]2O1,-59.7
7,COc1cccc([C@@H]2CCN(Cc3cn(C)c4ccccc34)C[C@H]2O)c1,78
8,COCCN1CCC2(C1)CN(c1ncccn1)C2,-85.3
9,O=C(CCc1cscn1)N1CCC(C(=O)O)(c2ccccc2)CC1,-11.5
10,c1ccc(CNc2ncc(CN3CC[C@@H]4CC[C@H](C3)N4)cn2)cc1,-65
11,CC(=O)c1cc(C(=O)N2CC[C@H]3CC[C@@H](C2)N3C)c(=O)[nH]c1C,-102
12,CC(C)NC(=O)N1CCOC2(CCCNC2)C1 (stereo unspecified),-67.8
13,COc1cccc(S(=O)(=O)N2C[C@@H](N(C)C)[C@H](C(C)C)C2)c1,72.2
14,Cc1c(C)n(CC(O)CN2CCN(CCO)CC2)c2c(Cl)cccc12 (stereo unspecified),88.6
15,O=C1[C@H]2CN(Cc3ccc(F)cc3)C[C@H]2CN1c1cncnc1,2.38
16,CCN1CCC12CCN(C(=O)c1cc(C)on1)C2 (stereo unspecified),-10.1
17,Cc1ncsc1CN1CC[C@H]2C[C@H](c3ccncn3)O[C@@H]2C1,-37.3
18,O=C(c1ccccc1-n1cnnn1)N1CCC2(CC1)OCCO2,-76.9
19,COCCN1C(=O)C2(CCN(CC3CC3)CC2)c2ccccc21,-18
20,O=C(c1c[nH]cn1)N1CCC(F)(F)C2(CCN(c3cccc(F)c3)C2)C1 (stereo unspecified),86.2
21,CC(=O)N1CCC2(CN(CC3CCCC3)C2)C1,-99.3
22,CC(N)Cc1ccccc1Sc1ccccc1 (stereo unspecified),78.3
23,Cc1ccc(C(=O)N2CC[C@H]3[C@H]2CCN3CC2CCOCC2)cn1,-131
